# About 79,000 compounds went through this panel and 15% of them were active in at least one assay; those are over-represented in the sample as a whole. Values without a mark were called inactive. The source made the active and inactive calls. Rule as the data show it: active = growth inhibition above about 70%; inactive = the rest.
# Tests used:
# [1] = NCI Yeast Anticancer Drug Screen. Data for the rad50 strain (AID 155);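 also: 0% = growth of vehicle-only cultures of the same strain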; conditions: S. cerevisiae rad50 strain growth inhibition; at 50.0 µM; stronger effect = higher value
# How it was run: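 Cells are treated with compound, grown, and their growth is then scored against vehicle-only cultures of the same repair-deficient yeast strain.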
# [2] = NCI Yeast Anticancer Drug Screen. Data for the mec2-1 strain (AID 157); conditions: S. cerevisiae mec2-1 strain, at 50.0 µM, stronger effect = higher value
# How it was run: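 Compounds were applied to mec2-1 yeast cells. Their growth was then compared with that of vehicle-treated cultures to give growth inhibition.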
# [3] = NCI Yeast Anticancer Drug Screen. Data for the sgs1 mgt1 strain (AID 161);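 also: 0% = growth of cultures given vehicle only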; conditions: S. cerevisiae sgs1 mgt1 strain, at 50.0 µM, stronger effect = higher value
# How it was run: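 Yeast cells carrying a defined DNA-repair defect were exposed to test compounds. Growth inhibition was measured relative to vehicle-treated controls.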
# [4] = NCI Yeast Anticancer Drug Screen. Data for the cln2 rad14 strain (AID 165);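 also: 0% = growth equal to vehicle treated cultures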; conditions: S. cerevisiae cln2 rad14 strain, at 50.0 µM, stronger effect = higher value
# How it was run: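 Strain: cln2 rad14 yeast, altered in cell cycle control and DNA damage repair. Read-out: growth inhibition vs vehicle.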
# [5] = NCI Yeast Anticancer Drug Screen. Data for the bub3 strain (AID 167); conditions: S. cerevisiae bub3 mutant strain, at 50.0 µM, stronger effect = higher value
# How it was run: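 Part of a panel of yeast mutants defective in DNA damage repair or cell cycle regulation. Each strain is grown with compound, and inhibition is calculated relative to solvent-treated cultures.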
# [6] = NCI Yeast Anticancer Drug Screen. Data for the mlh1 rad18 strain (AID 175); conditions: S. cerevisiae mlh1 rad18 strain growth inhibition; at 50.0 µM; stronger effect = higher value
# How it was run: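 A repair-deficient yeast strain is exposed to test compound, and growth is scored relative to vehicle-treated controls.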
SMILES,growth inhibition [1],growth inhibition [2],growth inhibition [3],growth inhibition [4],growth inhibition [5],growth inhibition [6]
CC(C)CC1CC(=O)NC1C(=O)O (configuration not stated),-14.2%,0.35%,-13.2%,-26.1%,-0.85%,-28.9%
Cc1c(C(=O)C/C(=N\O)C(=O)Nc2cc(Cl)c(Cl)cc2Cl)[n+](=O)c2ccccc2n1[O-],21.8%,14.3%,22.1%,14.7%,21.4%,32.4%
CCC(O)C(C)CO (configuration not stated),11.8%,5.05%,19.3%,-72.8%,7.8%,-46.9%
O=C(O)CCCC1CCC2NC(=O)NC2C1 (configuration not stated),1.55%,5.15%,-5.45%,6.4%,16.5%,-6%
COc1c(C)c2nc3ccccc3[nH]c2c2c(=O)ccnc12,-3.8%,-29.6%,-12.4%,14.8%,-21.9%,46.1%
CCCc1c(C(=O)OCC)[nH]c(-c2ccc(-c3[nH]c(C(=O)OCC)c(CCC)c3C(=O)OCC)s2)c1C(=O)OCC,-11.8%,-11.3%,-21.6%,3%,-12.6%,-16.1%
CCC/C=N/NC(=O)c1ccc(OC)cc1,-2.45%,-15.8%,-6.85%,-46.9%,5.85%,-4.7%
O=C1CCC2CCc3cccc1c32 (configuration not stated),0.15%,-7.75%,-12.3%,-19.4%,-18.6%,3.05%
CN(C)c1ccccc1N(C)C,5.5%,-15.4%,-14.9%,-8.2%,-1.35%,-13%
COC1OC(C(C)O)C(O)C(O)C1O (configuration not stated),23.6%,19%,10.2%,14.9%,4.65%,1.5%
CCCCS(=N)(=O)CC[C@H](N)C(=O)O (some centres not stated),2.3%,-22.6%,-25.1%,-1.4%,-47%,-9.85%
C=CC(C)(C)[C@@]12CC3C(=O)N[C@@H](Cc4ccccc4)C(=O)N3[C@@H]1N(C(C)=O)c1ccccc12 (some centres not stated),73.2% (active),12.2%,16.7%,50.5%,45.6%,53.1%
CC[CH2][Sn]([CH2]CC)([O]C(=O)c1cccnc1SC)[O][Sn]([CH2]CC)([CH2]CC)[O]C(=O)c1cccnc1SC,88.5% (active),90% (active),90.8% (active),88.9% (active),89.1% (active),82.1% (active)
CC(C)CCCC(C)C1CCC2C3C(=O)C=C4C=CCCC4(C)C3CCC12C (configuration not stated),5.95%,11.2%,34.1%,9.55%,5.9%,10.5%
CCCCCC#CC(=O)OC,-14.8%,1.45%,-17.4%,9.95%,-2.2%,2.75%
CCCC1OCC(CC)([N+](=O)[O-])CO1 (configuration not stated),19.6%,15.7%,18.1%,9.3%,-0.85%,-5.7%
CC1C=CC(C)c2c(-c3ccccc3)oc(-c3ccccc3)c21 (configuration not stated),17%,8.6%,-1.5%,-2.6%,-0.4%,9.7%
CCOC(=O)c1ccc(NC(=S)NC(=O)c2cccc([N+](=O)[O-])c2)cc1,-3.15%,6.55%,16.1%,-12.8%,15.1%,15.2%
NNC1=Nc2ccc(Cl)cc2C(=S)N2CSCC12 (configuration not stated),-1.05%,-3.1%,-11.7%,-11.8%,-8.95%,9.25%
Cc1c(-c2ccccc2)[nH]n(C2=NCCN2)c1=O,10.8%,7.45%,-31.4%,-6.35%,-15.5%,-25%
CO[C@@H]1[C@@H](O)c2ccccc2N1C(C)=O,13.4%,1.9%,-4%,8.15%,3.25%,20.1%

SMILES,growth inhibition [1],growth inhibition [2],growth inhibition [3],growth inhibition [4],growth inhibition [5],growth inhibition [6]
CC(C)OC(CCCl)c1ccccc1 (configuration not stated),-6.4%,-45.5%,-4.85%,5.6%,-23.7%,3.1%
Cc1ccc(N=Cc2ccc3c(c2)OCO3)cc1C,8.05%,6.2%,9.65%,40.6%,10.1%,29.2%
O=c1c2cnccc2cc2n1CCc1c-2[nH]c2ccccc12,88.4% (active),89.3% (active),88.8% (active),90.2% (active),69.8%,86.4% (active)
CCN(CC)CCC1(C#N)Cc2ccccc2N(CC)c2ccccc21 (configuration not stated),41.8%,5.05%,9.45%,15.6%,7.3%,-19.6%
Cc1cc2c(SCc3ccccc3Cl)nc(N)nc2nc1C,15.7%,12.3%,5.65%,-35%,-12.6%,31.6%
O=C(CI)NCC(O)CNC(=O)CI,16.9%,13.9%,18%,27.6%,9.2%,36.5%
CCOc1cc(/C=N/NC(=O)c2ccccc2NC(=O)c2ccccc2)ccc1OC,-21.6%,2.35%,17.8%,-4.1%,5.4%,5.7%
COc1ccccc1C(=O)Nc1c(C)cccc1Cl,-0.45%,-25.9%,-0.8%,0.4%,-10%,7%
ON=C(c1ccccc1)c1ccccc1,-0.15%,-3.8%,-2.05%,-7.2%,-1.95%,-2.95%
O=C(O)C1(C(=O)O)CCN(S(=O)(=O)c2ccccc2)CC1,-4%,-10.9%,-39%,-5.2%,-9.85%,-7%
CCN(CC)CCOCCO,-8.6%,-16%,-0.65%,11.7%,0.95%,-2.15%
CCCCCCCCCc1ccc(OCCOC(=O)OCCOc2ccc(CCCCCCCCC)cc2)cc1,40.9%,-21.9%,16%,13.8%,4.4%,31.6%
COc1cc2c(cc1C(C)c1ccc(OC(C)C)cc1)OCO2 (configuration not stated),-4.7%,-9.95%,-3.95%,-48.5%,-5.9%,-11.5%
O=C1c2ccccc2C(=O)N1C/C=C/CN1C(=O)c2ccccc2C1=O,6.85%,-5.7%,12.2%,-9.4%,8.05%,2.5%
CCOC(=O)/C(C#N)=C/c1ccc(Cl)cc1,-5.3%,-11.7%,-13.1%,0.85%,-34.4%,-0.65%
N#CCCc1c(-c2ccccc2)nc(N)[nH]c1=O,2.35%,0.85%,2.75%,-38.4%,-14.6%,-9.75%
CC(C)CC([N+](C)(C)C)P(=O)([O-])O (configuration not stated),-4.4%,1.6%,-4.7%,-9.2%,20.9%,-3.5%
CCc1[nH]c2ccc(C)cc2c1C(=O)c1cccnc1,5.3%,-0.15%,16.4%,7.2%,21.3%,7.6%
O=C(NCCCl)NCc1ccccc1,-10.9%,2.35%,1.4%,-40.1%,-15.2%,-2%
COc1cc(OC)c2nccc(NCCCN(C)C)c2c1[N+](=O)[O-],4.75%,-22.4%,5.75%,21.6%,-3.4%,4.75%
c1ccc([Si]2(c3ccccc3)[Si](c3ccccc3)(c3ccccc3)[Si](c3ccccc3)(c3ccccc3)[Si]2(c2ccccc2)c2ccccc2)cc1,6%,-1.4%,-35%,-1.45%,-0.45%,3.75%
